KB-V1 MDR tox = KB-V1 MDR subline cytotoxicity | KB-V1 MDR cells viability, CellTiter-Glo, 72 h | Potency, µM (doses to about 46.1 µM), usual class: cytotoxic | 400,000 tested, 3.4% active; further: on the % scale 0 is the no-effect control and ±100 the full control effect; nearly all actives have a fitted effect of over 60% in size
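KB-V1 cells (P-gp-expressing MDR subline of KB-3-1) in phenol-red-free DMEM with 10% FBS were exposed to library compounds over a concentration series for 72 h at 37 degrees C. Viability read by CellTiter-Glo luminescence; concentration-effect curves fitted after normalization.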
HT1080-NT tox = kills 2HG-producing HT-1080-NT fibrosarcoma cells | Potency, µM (highest dose often 46.1 µM), for the others: at the top dose activity, negative = less viability, hits mostly cytotoxic | 360,000 tested, 1.6% active | HT-1080-NT fibrosarcoma viability, CellTiter-Glo ATP luminescence, 48 h;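 further: NT is the 2HG producing partner of a matched IDH1 knockdown line; 0% = DMSO-treated cells and -100% = media-only wells without cells; nearly all actives have a fitted effect of over 55% in size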
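Viability of the 2HG-overproducing fibrosarcoma line after 48 hours of compound exposure at 37 degrees C was determined by luminescence with CellTiter-Glo, and concentration-effect curves were then fitted and categorized.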
MCF10A rereplic = DNA re-replication induction in MCF 10a cells; 350,000 tested, 2.9% active; Potency, µM (titrated, usually from 46.1 µM), inactives show at the top dose activity, positive = re-replication, hits mostly activators; AID 624296; MCF 10A DNA re-replication, Hoechst nuclear intensity, 48 h; further: % of control where 0% means no effect; nearly all actives have a fitted effect of over 50% in size
SW480 rereplic = induces DNA re-replication in SW480 colon adenocarcinoma cells; 340,000 tested, 1.8% active; Potency, µM (doses to about 46.1 µM), without a hit: at the highest dose re-replication activation, actives largely listed as activators; SW480 DNA re-replication, Hoechst DNA content imaging, 48 h; further: % of control where 0% means no effect; nearly all actives have a fitted effect of over 55% in size
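Image-based read-out: total Hoechst fluorescence of nuclei (405 nm excitation, 500-530 nm emission), with hits raising the fraction of high-intensity nuclei. SW480 colon cells incubated 48 hr with compounds at 37 C.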
KB-3-1 cytotox = kills parental KB-3-1 adenocarcinoma cells | Potency, µM (doses to about 46.1 µM), most hits filed as cytotoxic | 400,000 tested, 1.4% active | KB-3-1 viability, CellTiter-Glo ATP luminescence, 72 h | AID 1347075; further: on the % scale 0 is the no-effect control and ±100 the full control effect; nearly all actives have a fitted effect of over 60% in size
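Viability of parental KB-3-1 cells, measured by CellTiter-Glo luminescence, followed a 72 h incubation at 37 °C with pinned compounds in phenol-red-free DMEM containing 10% FBS.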
HT1080 IDH1KD tx = kills HT-1080 cells with IDH1 knockdown; AID 686971; 360,000 tested, 2% active; Potency, µM (titrated, usually from 46.1 µM), inactives show top-dose activity, negative = toxicity, actives largely listed as cytotoxic; HT-1080 IDH1 knockdown viability, ATP luminescence, 48 h;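 further: 0% = DMSO wells and -100% = cell-free medium wells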
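After a 2 h attachment period, IDH1KD HT-1080 cells took pin-transferred compound for 48 h at 37 °C; ATP-based luminescence after 10 min room-temperature reagent incubation reported viability.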
Numbers without * were called inactive; [ ] = remark or other dose. A selection: hits, their analogues and other compounds. The true share with any hit is near 7.9%. The call rests on the fitted dose curve; in most records, active means well fitted curve in the direction sought with a large enough effect; inconclusive means small, poorly fitted or top-dose-only effect, or another doubt; inactive means no such curve, though single readings can be large; an effect the other way counts as inactive or inconclusive. Potency means the concentration at half of the fitted maximal effect.

`Cc1cc(C)cc(NC(=O)Nc2ccc(-n3ccc(C(F)(F)F)n3)cc2)c1` gave KB-V1 MDR tox inactive, HT1080-NT tox 21µM*, MCF10A rereplic 21µM*, SW480 rereplic inconclusive, KB-3-1 cytotox inactive and HT1080 IDH1KD tx 23µM*.
`COc1cc(Nc2nc(SCC#N)nc3ccccc23)cc(OC)c1OC` gave KB-V1 MDR tox 21µM*, HT1080-NT tox 7%, MCF10A rereplic -5%, SW480 rereplic -6%, KB-3-1 cytotox inactive and HT1080 IDH1KD tx -3%.
Screening COc1cc(/C=C2/C(=O)c3cccc([N+](=O)[O-])c3C2=O)c(Br)cc1O returned KB-V1 MDR tox inactive, HT1080-NT tox inconclusive, MCF10A rereplic inconclusive, SW480 rereplic inconclusive, KB-3-1 cytotox inactive and HT1080 IDH1KD tx 18µM*.
Screening CCOC(=O)c1c(NC(=O)Cc2cccs2)sc(C)c1C returned KB-V1 MDR tox inconclusive, HT1080-NT tox inconclusive, MCF10A rereplic 3.7µM*, SW480 rereplic -5%, KB-3-1 cytotox inactive and HT1080 IDH1KD tx -25%.
Screening COc1ccc(C)cc1Nc1n[n+](-c2ccccc2)c(-c2cc(OC)c(OC)cc2Br)s1 returned KB-V1 MDR tox inactive, HT1080-NT tox -29%, MCF10A rereplic 8%, SW480 rereplic inconclusive, KB-3-1 cytotox inconclusive and HT1080 IDH1KD tx -24%.
O=C(O)CCSc1nc2ccccc2n1-c1ccccc1 was read as KB-V1 MDR tox inactive, HT1080-NT tox inconclusive, MCF10A rereplic -1%, SW480 rereplic -9%, KB-3-1 cytotox inactive and HT1080 IDH1KD tx inconclusive.
Screening CCOc1ccc(CCN2C(=O)C(=O)N([C@@H](CC(C)C)CN3CCC[C@H]3CN3C(=O)C(=O)NC[C@@H]3CC(C)C)C[C@@H]2Cc2ccc(O)cc2)cc1 returned KB-V1 MDR tox inactive, HT1080-NT tox -24%, KB-3-1 cytotox inconclusive and HT1080 IDH1KD tx inconclusive.
Screening CC(C)(C)c1ccc(C(=O)C2CC2)cc1 returned KB-V1 MDR tox inactive, HT1080-NT tox 2%, KB-3-1 cytotox inactive and HT1080 IDH1KD tx 8%.
CCS(=O)(=O)c1ncc(Cl)c(C(=O)Nc2ccc(C)cc2)n1 was read as KB-V1 MDR tox inactive, HT1080-NT tox 18µM*, MCF10A rereplic 5.8µM*, SW480 rereplic 3.7µM*, KB-3-1 cytotox inconclusive and HT1080 IDH1KD tx 15µM*.
COc1ccccc1C(=O)Nc1c(C(=O)Nc2ccccc2F)oc2ccccc12 was read as KB-V1 MDR tox inactive and KB-3-1 cytotox inconclusive.
`O=C(CN(C(=O)c1ccc(Cl)cc1)C1CCCCC1)Nc1ccc(Cl)c([N+](=O)[O-])c1` gave KB-V1 MDR tox 15µM*, HT1080-NT tox inconclusive, MCF10A rereplic 7%, SW480 rereplic inconclusive, KB-3-1 cytotox inactive and HT1080 IDH1KD tx inconclusive.
For COc1ccc([C@H]2N[C@]3(CCCN(CC4CCCCC4)C3=O)[C@H]3C(=O)N(Cc4ccccc4)C(=O)[C@@H]23)cc1 the results were KB-V1 MDR tox inconclusive, HT1080-NT tox -3%, KB-3-1 cytotox inactive and HT1080 IDH1KD tx 1%.
`COc1ccc2c(C)c(CC(=O)NCc3ccc(C)cc3)c(=O)oc2c1OC` gave KB-V1 MDR tox inconclusive and KB-3-1 cytotox inactive.
For O=c1[nH]nc(SCCS(=O)(=O)c2ccc(F)cc2)n1-c1ccc2c(c1)OCCO2 the results were KB-V1 MDR tox inactive, HT1080-NT tox -17%, MCF10A rereplic inconclusive, SW480 rereplic inconclusive, KB-3-1 cytotox inactive and HT1080 IDH1KD tx inconclusive.
O=C(C[C@H]1C[C@@H]2c3cc(NC(=O)c4ccc5c(c4)OCO5)ccc3O[C@@H]2[C@H](CO)O1)NCc1cc(F)ccc1F was read as KB-V1 MDR tox inactive, HT1080-NT tox -1%, KB-3-1 cytotox inactive and HT1080 IDH1KD tx 0%.
For Cc1ccc2nc(-c3cccc(Br)c3)cc(C(=O)NCC3CCCO3)c2c1 (stereo unspecified) the results were KB-V1 MDR tox inactive, HT1080-NT tox 3%, MCF10A rereplic 26µM*, SW480 rereplic 21%, KB-3-1 cytotox inactive and HT1080 IDH1KD tx 13%.
CC(C)(C)c1ccc(SC2=C[C@@]3(O)CC[C@@H](O)[C@@](Sc4ccc(C(C)(C)C)cc4)(C2=O)[C@H]3O)cc1 was read as KB-V1 MDR tox 13µM*, HT1080-NT tox 16µM*, KB-3-1 cytotox inconclusive and HT1080 IDH1KD tx 15µM*.
CCOC(=O)c1c(/N=C/N(C)C)sc(/C=N/Nc2ccccc2)c1-c1ccc(Cl)cc1 was read as KB-V1 MDR tox inactive, HT1080-NT tox -1%, MCF10A rereplic 21µM*, SW480 rereplic inconclusive, KB-3-1 cytotox inactive and HT1080 IDH1KD tx -4%.
Screening COC(=O)c1ccc(Oc2nc(Nc3ccccc3)nc(N(C)C)n2)cc1 returned KB-V1 MDR tox 15µM*, HT1080-NT tox -1%, MCF10A rereplic inconclusive, SW480 rereplic 13%, KB-3-1 cytotox inactive and HT1080 IDH1KD tx 5%.
Screening CCn1ncc(C2=NOC(C(=O)NCc3ccccc3)C2)c1C (stereo unspecified) returned KB-V1 MDR tox inconclusive, HT1080-NT tox 2.8µM*, MCF10A rereplic 4.6µM*, SW480 rereplic 3.7µM*, KB-3-1 cytotox 1.6µM* and HT1080 IDH1KD tx 1.8µM*.
`COc1ccc2nc(C)cc(Sc3nc4ccccc4s3)c2c1` gave KB-V1 MDR tox 18µM*, HT1080-NT tox 10µM*, MCF10A rereplic 16µM*, SW480 rereplic inconclusive, KB-3-1 cytotox inconclusive and HT1080 IDH1KD tx 23µM*.
CCOC(=O)N1CCN(C(=O)COC(=O)c2ccc(Cl)nc2)CC1 was read as HT1080-NT tox 0%, MCF10A rereplic inconclusive, SW480 rereplic -2% and HT1080 IDH1KD tx 1%.
Screening CCC(COC(=O)Nc1cccc(C)c1)NC(=O)OCC(C)C (stereo unspecified) returned KB-V1 MDR tox 3.7µM*, HT1080-NT tox 11%, MCF10A rereplic 4%, SW480 rereplic -4%, KB-3-1 cytotox inactive and HT1080 IDH1KD tx 6%.
For CCOC(=O)Cn1c(=O)oc2cc(S(=O)(=O)Nc3ccccc3F)ccc21 the results were KB-V1 MDR tox inactive and KB-3-1 cytotox inactive.
Screening CCCc1cc(=O)[nH]c(SCc2ccccc2)n1 returned KB-V1 MDR tox inactive, HT1080-NT tox -12%, MCF10A rereplic 1%, SW480 rereplic 0%, KB-3-1 cytotox inactive and HT1080 IDH1KD tx -3%.
`Cc1ccc(C)c(NC(=O)C2CCCN(c3nc4ccccc4s3)C2)c1` (stereo unspecified) gave KB-V1 MDR tox inactive and KB-3-1 cytotox inactive.
O=C(CN1C(=O)/C(=C/c2cccc(Br)c2)SC1=S)NCCCN1CCOCC1 was read as HT1080-NT tox -12%, MCF10A rereplic 0%, SW480 rereplic 12% and HT1080 IDH1KD tx -30%.
For C=CCN(C(=O)CNC(=O)c1ccco1)C(C(=O)NC1CCCC1)c1ccc(OC)cc1 (stereo unspecified) the results were KB-V1 MDR tox inconclusive, HT1080-NT tox 10%, MCF10A rereplic -3%, SW480 rereplic -11%, KB-3-1 cytotox inactive and HT1080 IDH1KD tx 3%.

Screens as filed in PubChem BioAssay.
